Test [1] can be described thus: yeast TOR pathway RPL19A-GFP modulators, primary screen, cell-based, S. cerevisiae, multiplex flow cytometry (AID 1862; in the data active means percent of DMSO control GFP below about 86%;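 further: lower values mimic rapamycin by blocking the RPL19A rise seen in DMSO cells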). The conditions noted are these: S. cerevisiae RPL19A-GFP strain, flow cytometry fluorescence, 3 h; at 10 µM; stronger effect = lower value. On the technique in general: A flow cytometer gives signals particle by particle.
The nature of test [2]: modulators of MEP2-GFP levels in yeast, primary screen, S. cerevisiae, multiplex flow cytometry (AID 1867;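 active means GFP response, as percent of the DMSO control, above the screen-wide mean plus 3 SD, about 139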;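 further: median GFP channel fluorescence of barcode-gated MEP2-GFP cells measured by flow cytometry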). The note with it: S. cerevisiae MEP2-GFP strain, 3 h, at 10 µM, stronger effect = higher value, 100% means same as DMSO wells.
Test [3] can be described thus: modulators of CIT2-GFP expression in yeast, primary screen, S. cerevisiae, GFP fusion, multiplex flow cytometry (AID 1870;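 active means percent response above a set limit, the screen-wide mean plus 3 SD, cut at about 130% in these data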;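 further: barcoded CIT2-GFP strain pooled with four other GFP strains with rapamycin as positive control; median GFP fluorescence per well over plate mean of DMSO wells so 100% = DMSO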). The conditions noted are these: 3 h, at 10 µM, stronger effect = higher value.
Test [4] can be described thus: modulators of LAP4-GFP expression in yeast, primary screen, S. cerevisiae, multiplex flow cytometry (AID 1873;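 active means GFP signal, as percent of the solvent control, above the screen mean plus 3 SD, about 149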). The note with it: 3 h, at 10 µM, stronger effect = higher value.
A short description of test [5]: modulators of AGP1-GFP expression in yeast TOR pathway, primary screen, cell-based, multiplex flow cytometry, S. cerevisiae (AID 1887;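 active means GFP signal above the screen-wide mean plus 3 SD, that is over about 124.5% of the solvent control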;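 further: AGP1-GFP fusion strain of S. cerevisiae within a five-strain barcoded multiplex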). The conditions noted are these: 3 h, at 10 µM, stronger effect = higher value.
Test [6] can be described thus: inhibitors of CD8+ T cell-vesicle binding, pilot screen, LFA-1/ICAM-1 modulator project, MLPCN validation set, flow cytometry (AID 2523;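 active means response below a set limit, under 55% cells CD8-positive and vesicle-bound, and CD8 cells' 90th-percentile brightness under 279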;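 on vesicle binding response: mean PE anti-B7-1 fluorescence of CD8+ cells relative to row control; 100% = QL9-loaded vesicles with DMSO vehicle in the same plate row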). The note with it: 2C mouse CD8+ T cells, at 7 µM, stronger effect = lower value; double positive events: measured here: CD8+/vesicle+ event percentage.
Test [7] addresses Integrin beta-1 (Homo sapiens) + Integrin alpha-4 (Homo sapiens) (UniProt P13612+P05556). Put plainly: inhibition of HUTS-21 binding to VLA-4, pilot screen, VLA-4 allosteric modulator project, U937 cells, HUTS-21 mAb, flow cytometry, validation set (AID 2674;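 active means inhibition above 50%, about 3 SD of the validation set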;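 further: antibody binding induced by the VLA-4 ligand LDV present at three times its Kd; 0% = LDV ligand with antibody and no compound and 100% = antibody without LDV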). The note with it: HUTS-21 LIBS mAb binding, at 6.7 µM, stronger effect = higher value, binding induced by LDV ligand.
Test [8] can be described thus: superoxide lowering in aged yeast cells, pilot screen, validation compound set (AID 2706;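 active means superoxide response below 65% of plate, a cut near 3 SD across the whole screen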;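 further: yeast exposed to compound for one week at 30 degrees C before staining; 100% = mean of all compound wells on the same plate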). The conditions noted are these: S. cerevisiae aging, superoxide DHE fluorescence; at 10 µM; stronger effect = lower value.
Test [9] addresses Beta-adrenergic receptor kinase 1 (Homo sapiens) (UniProt P25098). The experiment in a line: GRK2 binders displacing RNA aptamer, biochemical, validation, human GRK2, bead flow cytometry (AID 488806;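 active means aptamer binding inhibition above 30%, about 3 SD of noise from non-fluorescent compounds; inactive means inhibition at or below 30%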). The note with it: bead-bound GRK2, FAM-aptamer displacement, at 10 µM, stronger effect = higher value.
For test [10], the target named is Beta-2 adrenergic receptor (Homo sapiens) (UniProt P07550). The experiment in a line: beta2AR agonists driving receptor internalization, pilot screen, cell-based, FAP fluorogen, flow cytometry, validation set (AID 504459).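 Further: agonist-driven loss of surface beta2AR via internalization measured by FAP dye flow cytometry.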 The conditions noted are these: Am2.2-beta2AR cells, FAP surface receptor flow cytometry; at 10 µM; stronger effect = higher value.
The target in test [11] is AP-2 complex subunit beta (Homo sapiens) (UniProt P63010). The experiment in a line: inhibitors of arrestin peptide binding to AP2, pilot screen, biochemical, validation set, GST-AP2 beads, flow cytometry (AID 504541;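 active means inhibition above 54%, about 3 SD of non-fluorescent compounds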;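 further: AP2 carries R879A mutation and is captured from E. coli lysate; bead-bound FITC arrestin peptide fluorescence measuring arrestin peptide binding to AP2; 0% = DMSO wells and 100% = excess unlabeled arrestin peptide control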). The note with it: FITC arrestin peptide, at 10 µM, stronger effect = higher value, AP2 beta2 appendage fragment, R879A mutant.
Test [12] can be described thus: yeast V-ATPase proton transport modulators, S. cerevisiae, pHLuorin, HTS validation (AID 504600; in the data active means response above about 15%;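 further: plate controls were DMSO for no effect and reference compound for full effect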). The note with it: S. cerevisiae pHLuorin cytosolic pH, at 10 µM, stronger effect = higher value.
The test system of test [13] is anti-desmoglein-3 scFv antibody binding to human DSG3. The experiment in a line: inhibitors of anti-DSG3 scFv binding to DSG3, pilot screen, biochemical, validation compound set, bead-based, flow cytometry (AID 588368;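 active means binding below the plate cutoff, the plate median minus 3 SD, with a reading above zero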;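 further: signal is the median channel fluorescence of bead-bound GFP antibody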). The note with it: Protein G beads, DSG3-Fc, scFv-GFP binding, at 10 µM, stronger effect = lower value.
Test [14] can be described thus: inhibitors of fungal efflux pumps CDR1, CDR2, MDR1, pilot screen, validation compound set, multiplex, phenotypic (AID 588506;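 active means efflux inhibition above 0.42, the validation set average plus 4 SD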;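 further: Nile Red retained in cells so higher fluorescence means more efflux inhibition; 0 = negative control wells and 1 = enniatin B 25 µM full block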). The note with it: S. cerevisiae pump-expressing triplex, Nile Red efflux flow cytometry; at 10 µM; stronger effect = higher value; the pumps come from Candida albicans.
Test [15] has as its target ATP-binding cassette sub-family B member 6 (Homo sapiens) (UniProt Q9NP58). The experiment in a line: ABCB6 transporter inhibitors, pilot screen, K562-ABCB6 cells, flow cytometry, validation set (AID 588550;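 active means inhibition above the screen-wide mean plus 3 SD, about 51%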;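 further: 0% = DMSO wells and 100% = benzethonium chloride 70 µM positive control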). The note with it: K562-ABCB6 porphyrin accumulation, 1 h, at 10 µM, stronger effect = higher value.
Test [16] in a line: promoters of myeloid differentiation in arrested cells, primary screen, cell-based, GFP/MAC1 double positive, flow cytometry, validation set (AID 588685;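 active means differentiation response of at least 50%, scaled between solvent and reference control, from cells with both markers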;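 further: compound exposure lasts four days before antibody staining and flow analysis; 0% = DMSO wells and 100% = 5 µM fulvestrant positive control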). The conditions noted are these: ER-HoxA9 marrow cells, stronger effect = higher value, normalized: vehicle 0, fulvestrant 100.

Inconclusive results are not listed. Active and inactive are the calls of the source.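 How the source made its calls, unless noted: active means percent response above 42, roughly 3 SD of non-fluorescent test compounds; inactive means the rest.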

Sequence of Integrin beta-1 (Homo sapiens) + Integrin alpha-4 (Homo sapiens) (P05556 whole entry, looked up): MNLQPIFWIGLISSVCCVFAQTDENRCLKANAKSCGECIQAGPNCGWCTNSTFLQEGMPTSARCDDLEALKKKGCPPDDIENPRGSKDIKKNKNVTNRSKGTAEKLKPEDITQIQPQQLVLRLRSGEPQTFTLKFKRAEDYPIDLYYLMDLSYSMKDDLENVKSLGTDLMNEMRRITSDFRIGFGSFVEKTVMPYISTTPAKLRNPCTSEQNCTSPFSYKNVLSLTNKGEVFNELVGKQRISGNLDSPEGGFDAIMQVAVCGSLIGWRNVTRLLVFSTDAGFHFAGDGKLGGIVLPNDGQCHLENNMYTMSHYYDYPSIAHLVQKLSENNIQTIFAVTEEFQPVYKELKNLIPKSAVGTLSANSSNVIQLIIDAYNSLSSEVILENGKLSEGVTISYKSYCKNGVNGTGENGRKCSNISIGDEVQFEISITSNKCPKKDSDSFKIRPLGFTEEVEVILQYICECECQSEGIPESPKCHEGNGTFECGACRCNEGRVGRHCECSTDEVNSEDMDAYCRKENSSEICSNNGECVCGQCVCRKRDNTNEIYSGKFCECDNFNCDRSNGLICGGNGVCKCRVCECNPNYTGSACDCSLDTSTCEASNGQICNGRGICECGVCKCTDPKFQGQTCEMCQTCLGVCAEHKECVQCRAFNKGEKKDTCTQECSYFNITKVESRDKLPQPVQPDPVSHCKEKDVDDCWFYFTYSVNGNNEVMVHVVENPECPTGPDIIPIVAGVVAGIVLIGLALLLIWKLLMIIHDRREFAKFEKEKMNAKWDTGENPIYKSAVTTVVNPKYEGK
Sequence of Integrin beta-1 (Homo sapiens) + Integrin alpha-4 (Homo sapiens) (P13612 whole entry, looked up): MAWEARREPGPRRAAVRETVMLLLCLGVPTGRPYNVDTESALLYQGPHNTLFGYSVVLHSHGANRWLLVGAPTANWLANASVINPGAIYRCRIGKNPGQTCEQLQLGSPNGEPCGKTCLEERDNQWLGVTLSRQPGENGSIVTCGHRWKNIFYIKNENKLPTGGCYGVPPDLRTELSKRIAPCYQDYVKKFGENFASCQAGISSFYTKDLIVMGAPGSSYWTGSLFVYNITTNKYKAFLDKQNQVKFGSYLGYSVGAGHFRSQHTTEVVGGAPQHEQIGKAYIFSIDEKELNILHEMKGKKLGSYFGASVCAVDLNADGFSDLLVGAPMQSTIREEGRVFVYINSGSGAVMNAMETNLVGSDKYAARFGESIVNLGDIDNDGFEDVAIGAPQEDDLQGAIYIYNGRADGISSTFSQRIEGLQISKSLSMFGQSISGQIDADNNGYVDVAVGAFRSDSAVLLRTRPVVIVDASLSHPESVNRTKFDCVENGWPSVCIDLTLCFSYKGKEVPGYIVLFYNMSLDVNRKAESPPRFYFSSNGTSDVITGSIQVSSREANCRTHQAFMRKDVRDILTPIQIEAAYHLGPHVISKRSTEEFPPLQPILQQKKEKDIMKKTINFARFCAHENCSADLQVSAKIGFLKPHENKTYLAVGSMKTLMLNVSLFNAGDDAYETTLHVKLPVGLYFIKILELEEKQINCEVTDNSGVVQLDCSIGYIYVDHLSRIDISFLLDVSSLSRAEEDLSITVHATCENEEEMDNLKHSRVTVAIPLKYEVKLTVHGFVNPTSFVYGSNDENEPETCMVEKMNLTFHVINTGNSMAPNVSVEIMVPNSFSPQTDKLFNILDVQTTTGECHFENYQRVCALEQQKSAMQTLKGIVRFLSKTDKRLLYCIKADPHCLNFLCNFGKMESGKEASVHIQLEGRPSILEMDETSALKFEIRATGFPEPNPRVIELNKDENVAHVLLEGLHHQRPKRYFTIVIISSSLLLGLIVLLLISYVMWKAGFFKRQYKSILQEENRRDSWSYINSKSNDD
Sequence of AP-2 complex subunit beta (Homo sapiens) (P63010 whole entry, looked up, the tested form may be a part, one chain of several): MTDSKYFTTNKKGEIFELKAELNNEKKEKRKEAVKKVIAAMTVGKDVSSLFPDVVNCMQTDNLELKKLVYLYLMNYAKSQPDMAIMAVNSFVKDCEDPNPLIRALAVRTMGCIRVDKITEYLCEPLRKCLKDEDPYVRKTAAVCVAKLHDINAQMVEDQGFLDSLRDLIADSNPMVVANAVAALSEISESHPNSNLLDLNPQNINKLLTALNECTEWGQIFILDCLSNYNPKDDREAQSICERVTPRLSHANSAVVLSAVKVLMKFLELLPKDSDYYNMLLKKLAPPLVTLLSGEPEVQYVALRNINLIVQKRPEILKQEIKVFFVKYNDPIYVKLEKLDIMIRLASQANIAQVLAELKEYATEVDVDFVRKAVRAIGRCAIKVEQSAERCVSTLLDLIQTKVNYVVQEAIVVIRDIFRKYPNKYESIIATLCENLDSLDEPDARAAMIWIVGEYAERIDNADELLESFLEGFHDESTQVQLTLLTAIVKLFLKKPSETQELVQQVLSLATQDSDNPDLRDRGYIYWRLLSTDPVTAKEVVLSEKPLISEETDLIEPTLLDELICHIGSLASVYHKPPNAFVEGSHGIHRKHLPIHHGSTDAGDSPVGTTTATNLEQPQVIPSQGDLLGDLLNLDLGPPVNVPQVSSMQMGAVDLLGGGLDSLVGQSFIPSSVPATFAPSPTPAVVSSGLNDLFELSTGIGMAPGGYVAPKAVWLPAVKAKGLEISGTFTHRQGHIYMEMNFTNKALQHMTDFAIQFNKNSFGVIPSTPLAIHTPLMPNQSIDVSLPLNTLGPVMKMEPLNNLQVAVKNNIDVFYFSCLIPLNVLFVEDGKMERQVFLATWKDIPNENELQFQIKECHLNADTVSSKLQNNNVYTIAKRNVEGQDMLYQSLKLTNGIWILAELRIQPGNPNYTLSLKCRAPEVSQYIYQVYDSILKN
Sequence of Beta-2 adrenergic receptor (Homo sapiens) (P07550 whole entry, looked up): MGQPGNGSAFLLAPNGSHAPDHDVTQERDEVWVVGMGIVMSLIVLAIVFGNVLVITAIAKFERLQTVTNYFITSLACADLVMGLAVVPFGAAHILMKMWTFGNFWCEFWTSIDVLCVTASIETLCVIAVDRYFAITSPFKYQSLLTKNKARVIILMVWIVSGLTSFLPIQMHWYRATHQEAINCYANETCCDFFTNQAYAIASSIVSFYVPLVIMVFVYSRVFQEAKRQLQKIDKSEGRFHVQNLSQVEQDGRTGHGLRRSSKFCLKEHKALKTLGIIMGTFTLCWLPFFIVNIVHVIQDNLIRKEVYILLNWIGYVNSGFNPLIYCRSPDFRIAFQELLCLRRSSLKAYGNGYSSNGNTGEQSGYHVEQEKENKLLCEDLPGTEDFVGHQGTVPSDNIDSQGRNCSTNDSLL
Sequence of Beta-adrenergic receptor kinase 1 (Homo sapiens) (P25098 whole entry, looked up): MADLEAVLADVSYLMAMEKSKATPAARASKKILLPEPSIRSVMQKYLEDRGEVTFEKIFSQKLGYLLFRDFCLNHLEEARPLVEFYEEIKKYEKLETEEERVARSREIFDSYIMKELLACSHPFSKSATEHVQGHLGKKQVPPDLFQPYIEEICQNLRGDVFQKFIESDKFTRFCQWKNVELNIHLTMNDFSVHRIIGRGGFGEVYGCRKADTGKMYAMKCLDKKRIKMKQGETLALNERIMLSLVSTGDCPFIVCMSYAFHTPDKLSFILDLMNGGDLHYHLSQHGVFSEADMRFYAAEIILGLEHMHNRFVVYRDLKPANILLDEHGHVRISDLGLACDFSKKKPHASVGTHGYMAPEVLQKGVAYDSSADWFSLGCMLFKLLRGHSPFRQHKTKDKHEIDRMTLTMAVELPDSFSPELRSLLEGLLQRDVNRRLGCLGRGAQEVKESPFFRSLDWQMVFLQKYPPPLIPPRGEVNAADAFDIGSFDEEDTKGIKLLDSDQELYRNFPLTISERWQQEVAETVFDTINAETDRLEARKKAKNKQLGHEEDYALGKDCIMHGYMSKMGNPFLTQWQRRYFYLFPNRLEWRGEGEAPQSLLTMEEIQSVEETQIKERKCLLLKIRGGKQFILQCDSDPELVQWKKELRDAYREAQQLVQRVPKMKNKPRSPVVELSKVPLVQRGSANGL
Sequence of ATP-binding cassette sub-family B member 6 (Homo sapiens) (Q9NP58 whole entry, looked up): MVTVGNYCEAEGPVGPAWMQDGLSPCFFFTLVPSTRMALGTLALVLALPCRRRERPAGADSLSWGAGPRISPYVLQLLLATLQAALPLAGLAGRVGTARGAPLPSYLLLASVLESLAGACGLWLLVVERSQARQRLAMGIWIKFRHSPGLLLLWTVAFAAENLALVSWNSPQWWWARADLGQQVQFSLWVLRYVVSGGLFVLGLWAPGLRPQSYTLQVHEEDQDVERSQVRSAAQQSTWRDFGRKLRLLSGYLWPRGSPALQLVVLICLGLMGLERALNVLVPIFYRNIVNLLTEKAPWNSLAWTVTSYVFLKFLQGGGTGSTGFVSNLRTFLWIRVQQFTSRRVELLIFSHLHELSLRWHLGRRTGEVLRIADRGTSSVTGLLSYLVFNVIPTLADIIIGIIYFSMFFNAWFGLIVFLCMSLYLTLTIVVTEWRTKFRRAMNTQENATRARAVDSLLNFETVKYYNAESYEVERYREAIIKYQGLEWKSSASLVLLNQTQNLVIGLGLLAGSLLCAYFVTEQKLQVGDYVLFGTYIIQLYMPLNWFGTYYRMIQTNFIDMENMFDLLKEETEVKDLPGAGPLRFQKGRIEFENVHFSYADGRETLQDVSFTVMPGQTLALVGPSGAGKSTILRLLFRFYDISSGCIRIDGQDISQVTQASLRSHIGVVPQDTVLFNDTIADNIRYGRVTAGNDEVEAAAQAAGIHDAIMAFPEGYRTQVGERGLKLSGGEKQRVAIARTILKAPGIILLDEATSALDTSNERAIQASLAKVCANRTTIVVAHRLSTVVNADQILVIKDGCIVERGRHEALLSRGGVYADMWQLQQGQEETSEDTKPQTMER

`COc1ccc(CCN(C)CCCC(C#N)(c2cc(OC)c(OC)c(OC)c2)C(C)C)cc1OC` (stereo not drawn): in test [1], the percent of DMSO control GFP is 100% (inactive). Further, the GFP response vs DMSO in test [2] is 99.3% (inactive); in test [4] it was 82.8% (inactive). For the same molecule, the percent response of DMSO control in test [3] is 111% (inactive). In addition, the GFP response, % of DMSO in [5] was 98.6% (inactive). Moreover, the double positive events in test [6] turned out to be 57.7%. In test [6], the vesicle binding response is 239% (inactive). Besides, the inhibition – broadly, the relative decrease from the control value, in per cent – in [7] was 11% (inactive); in test [11] it was -7.98% (inactive); in [15], 9% (inactive). The superoxide response (% of plate) in test [8] was 86% (inactive). The aptamer binding inhibition in [9] was 1% (inactive). The values for the response in test [10] and in test [12] were -12.7% (inactive) and 0.22% (inactive), respectively. Also, the binding (% of control) in [13] is 99.8% (inactive). Further, the efflux inhibition (fraction of control) in test [14] is -0.01 (inactive). In addition, the differentiation response in [16] was 3.18% (inactive).

Take `CC(=O)N(CCC(Cc1ccccc1)c1ccco1)Cc1ccco1` (stereo not drawn): the percent of DMSO control GFP in test [1] is 88.7% (inactive). Also, the results for the GFP response vs DMSO in [2] and in test [4] were 145% (active) and 77.6% (inactive), respectively. The percent response of DMSO control in test [3] was 104% (inactive). Further, in [5], the GFP response, % of DMSO was 77.1% (inactive). The molecule further showed a double positive events in test [6] of 68.1%. For the same molecule, the vesicle binding response in test [6] was 172% (inactive). Moreover, the inhibition in test [7] is -0.33% (inactive); in [11] it was 13.6% (inactive); in [15], 5% (inactive). In addition, the superoxide response (% of plate) in test [8] is 96.2% (inactive). The aptamer binding inhibition in test [9] was 1% (inactive). Besides, the response in [10] was 5.89% (inactive); in [12], -4.34% (inactive). For the same molecule, in [13], the binding (% of control) was 97.4% (inactive). In addition, the efflux inhibition (fraction of control) in test [14] was -0.06 (inactive). Also, the differentiation response in [16] was -3.28% (inactive).

Regarding `NS(=O)(=O)c1cc2c(cc1Cl)NCNS2(=O)=O`, in [1], the percent of DMSO control GFP was 99.7% (inactive). Further, the GFP response vs DMSO in test [2] was 102% (inactive); in [4], 132% (inactive). Besides, in [3], the percent response of DMSO control was 95.7% (inactive). For the same molecule, the GFP response, % of DMSO in test [5] was 123% (inactive). In addition, the double positive events in test [6] was 62.4%. Moreover, in test [6], the vesicle binding response was 245% (inactive). For the same molecule, the inhibition in test [7] is -4.52% (inactive); in [11], -24.8% (inactive); in test [15] it was 2% (inactive). For the same molecule, the superoxide response (% of plate) in test [8] was 89.4% (inactive). Further, the aptamer binding inhibition in [9] is -2% (inactive). The response in [10] is -19.4% (inactive); in test [12] it was 0.56% (inactive). In addition, the binding (% of control) in test [13] was 105% (inactive). The efflux inhibition (fraction of control) in test [14] was 0 (inactive). Also, the differentiation response in test [16] is -11.9% (inactive).

On to `NS(=O)(=O)c1cc2c(cc1Cl)NC(C1C[C@H]3C=C[C@@H]1C3)NS2(=O)=O` (stereo partly drawn), for which the percent of DMSO control GFP in test [1] was 104% (inactive). Moreover, the GFP response vs DMSO in test [2] is 106% (inactive); in [4], 105% (inactive). Besides, in [3], the percent response of DMSO control is 105% (inactive). Further, the GFP response, % of DMSO in [5] is 106% (inactive). In [6], this molecule came in with a double positive events of 61.8%. Moreover, the vesicle binding response in [6] was 153% (inactive). In addition, the inhibition in test [7] was -19.9% (inactive); in test [11], 11.5% (inactive); in test [15], 10% (inactive). In test [8], the superoxide response (% of plate) is 98.5% (inactive). In test [9], the aptamer binding inhibition is 2% (inactive). For the same molecule, the values for the response in test [10] and in test [12] were -2.86% (inactive) and -7.8% (inactive), respectively. For the same molecule, the binding (% of control) in test [13] was 97.3% (inactive). For the same molecule, the efflux inhibition (fraction of control) in [14] is 0.03 (inactive). Moreover, the differentiation response in test [16] was -17.7% (inactive).
